PubChem BioAssay AID1159580 (chemical genetic matrix, 2015)
The campaign covered roughly 5,500 compounds. About 2,000 (36%) were called active. Inconclusive results (about 18%) are left out. No stated cut-off is given here; in the data, active means normalized growth mostly below about 0.91 (no sharp cut-off); inconclusive means no clear call, values can overlap the other calls; inactive means mostly above about 0.92. The list shows a part of the results.

Assay: chemical genetic growth profiling, strain panel (AID 1159580);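 further: tested at 20 µM; growth read once vehicle control cultures reached saturation at 30 °C; 1 = growth at the plate median or of vehicle wells; lower values mean less growth of the strain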
Conditions: S. cerevisiae deletion strains, growth OD
[1] = locus YHR030C, strain SLT2, hits give low values
[2] = locus YHR079C, strain IRE1, hits give low values
[3] = locus YJL095W, strain BCK1, hits give low values
[4] = locus YJR066W, strain TOR1, hits give low values
[5] = locus YLR113W, strain HOG1, hits give low values
[6] = locus YNL183C, strain NPR1, hits give low values
[7] = locus YOR231W, strain MKK1, hits give low values
[8] = locus YPL256C, strain CLN2, hits give low values

Measured: normalized growth

OC[C@@H](O)[C@@H](O)[C@H](O)[C@@H](O)CO
inactive: [1] 0.986 | [2] 0.96 | [3] 0.992 | [4] 0.946 | [5] 0.989 | [6] 0.947 | [7] 0.989 | [8] 1.01

CCCc1cc(C(N)=S)ccn1
inactive: locus YAL021C, strain ccr4, hits give low values 0.966 | locus YAL026C, strain drs2, hits give low values 0.982 | locus YAL030W, strain snc1, hits give low values 0.985 | locus YBL061C, strain skt5, hits give low values 0.975 | locus YBR009C, strain hhf1, hits give low values 0.939 | locus YBR023C, strain chs3, hits give low values 0.963 | locus YBR171W, strain sec66, hits give low values 0.955 | locus YBR231C, strain swc5, hits give low values 0.981 | locus YBR279W, strain paf1, hits give low values 0.97 | locus YCL011C, strain gbp2, hits give low values 0.974 | locus YCL016C, strain dcc1, hits give low values 0.985 | locus YCL069W, strain vba3, hits give low values 0.963 | locus YCR088W, strain abp1, hits give low values 0.966 | locus YDL005C, strain med2, hits give low values 0.959 | locus YDL040C, strain nat1, hits give low values 0.964 | locus YDR001C, strain nth1, hits give low values 0.971 | locus YDR069C, strain doa4, hits give low values 0.95 | locus YDR137W, strain rgp1, hits give low values 0.976 | locus YDR159W, strain sac3, hits give low values 0.89 | locus YDR195W, strain ref2 0.976 | locus YDR297W, strain sur2, hits give low values 0.975 | locus YDR334W, strain swr1, hits give low values 0.929 | locus YDR335W, strain msn5, hits give low values 0.961 | locus YDR392W, strain spt3, hits give low values 0.886 | locus YEL003W, strain gim4, hits give low values 0.972 | locus YEL037C, strain rad23, hits give low values 0.964 | locus YEL061C, strain CIN8 (second series), hits give low values 0.96 | locus YER015W, strain faa2, hits give low values 0.978 | locus YER016W, strain bim1, hits give low values 0.988 | locus YER111C, strain swi4, hits give low values 0.988 | locus YER155C, strain BEM2 (second series), hits give low values 0.958 | locus YFR010W, strain ubp6, hits give low values 0.948 | locus YGL167C, strain pmr1, hits give low values 0.939 | locus YGL173C, strain kem1, hits give low values 0.966 | locus YGL227W, strain vid30, hits give low values 0.974 | locus YGL240W, strain doc1, hits give low values 0.953 | locus YGL253W, strain hxk2, hits give low values 0.952 | locus YHR013C, strain ard1, hits give low values 0.954 | locus YHR027C, strain rpn1, hits give low values 0.967 | [1] 1.01 | [2] 1.02 | locus YHR142W, strain chs7, hits give low values 0.981 | locus YJL092W, strain hpr5, hits give low values 0.971 | locus YJL095W, strain BCK1 (second series), hits give low values 0.978 | [3] 1.02 | locus YJL115W, strain asf1, hits give low values 0.948 | locus YJL129C, strain trk1, hits give low values 0.981 | locus YJL154C, strain vps35, hits give low values 0.96 | locus YJL164C, strain tpk1, hits give low values 0.971 | locus YJL166W, strain qcr8, hits give low values 0.95 | [4] 0.925 | locus YKL160W, strain elf1, hits give low values 0.989 | locus YKR026C, strain gcn3, hits give low values 0.942 | locus YKR091W, strain srl3, hits give low values 0.96 | locus YLL001W, strain dnm1, hits give low values 0.954 | locus YLL026W, hits give low values 0.985 | locus YLL041C, strain sdh2, hits give low values 0.964 | locus YLR027C, strain aat2, hits give low values 0.98 | [5] 0.997 | locus YLR221C, strain rsa3, hits give low values 0.956 | locus YLR258W, strain gsy2, hits give low values 0.966 | locus YLR262C, strain YPT6 (second series), hits give low values 0.943 | locus YLR320W, strain mms22, hits give low values 0.937 | locus YLR342W, strain FKS1, hits give low values 0.981 | locus YLR357W, strain rsc2, hits give low values 0.888 | locus YLR370C, strain arc18, hits give low values 0.955 | locus YLR384C, strain iki3, hits give low values 0.971 | locus YML120C, strain ndi1, hits give low values 0.964 | locus YMR058W, strain fet3, hits give low values 0.981 | locus YMR125W, strain sto1, hits give low values 0.918 | locus YMR129W, hits give low values 0.961 | locus YMR205C, strain PFK2, hits give low values 0.955 | locus YMR231W, strain pep5, hits give low values 0.967 | locus YNL071W, strain lat1, hits give low values 0.958 | [6] 0.942 | locus YNL209W, strain ssb2, hits give low values 0.955 | locus YNL248C, strain rpa49, hits give low values 0.925 | locus YNL322C, strain KRE1 (second series), hits give low values 0.966 | locus YNR049C, strain mso1, hits give low values 0.948 | locus YOR001W, strain rrp6, hits give low values 0.938 | locus YOR070C, strain gyp1, hits give low values 0.98 | locus YOR080W, strain dia2, hits give low values 0.942 | locus YOR083W, strain WHI5, hits give low values 0.946 | locus YOR106W, strain vam3, hits give low values 0.983 | [7] 1 | locus YOR265W, strain rbl2, hits give low values 0.978 | locus YOR270C, strain vph1, hits give low values 0.931 | locus YOR290C, strain snf2, hits give low values 0.989 | locus YPL051W, strain arl3, hits give low values 0.989 | locus YPL078C, strain atp4, hits give low values 0.991 | locus YPL106C, strain sse1, hits give low values 0.956 | locus YPL240C, strain hsp82, hits give low values 0.976 | [8] 1.01
